This is part of a sample that, as a whole, favours compounds with a hit. Of some 83,000 tested, about 20% had one in any assay.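 Growth was measured after 48 h exposure to one concentration of compound in 96-well plates. Values under 10 count as active.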 A number with no mark means an inactive call. Calls of active or inactive are those of the source. Where a SMILES comes first, the peptide text is derived from it. [ ]: non-standard residue; d: D form. ξ: configuration not given here. ξD = NC(CC(=O)O)C(=O)O
Experiments:
Experiment in all cases: NCI-60 one-dose screen, 48 h (100 = growth as untreated, 0 = no growth, -100 = all killed)
Settings in all cases: 10 µM unless noted
[1] = tested on: NCI-H23 lung
[2] = tested on: NCI-H226 lung
[3] = tested on: NCI-H322M lung
[4] = tested on: HOP-62 NSCLC
[5] = tested on: NCI-H460 lung
[6] = tested on: HOP-92 NSCLC
[7] = tested on: NCI-H522 lung
[8] = tested on: 786-0 renal
[9] = tested on: COLO 205 colon
[10] = tested on: DU-145 prostate
[11] = tested on: K-562 leukemia
[12] = tested on: MALME-3M melanoma
[13] = tested on: MDA-MB-231 breast
[14] = tested on: RXF 393 renal
[15] = tested on: SF-268 CNS
[16] = tested on: SF-295 CNS
[17] = tested on: SF-539 CNS
[18] = tested on: UACC-257 melanoma
[19] = tested on: M14 melanoma
[20] = tested on: A549/ATCC NSCLC

Compound | growth [1] | growth [2] [%] | growth [3] [%] | growth [4] | growth [5] | growth [6] | growth [7] | growth [8] | growth [9] | growth [10] [%] | growth [11] | growth [12] | growth [13] | growth [14] | growth [15] [%] | growth [16] | growth [17] | growth [18] | growth [19] | growth [20] [%]
CC/C(=C(/CC)c1ccc(O)cc1)c1ccc(O)cc1 | 75.8% | 82.7 | 77.6 | 70.8% | 85.6% | 58.1% | 61% | 80% | 97.6% | 84.1 | 27.5% | 54.5% | 58.7% | 65.1% | 63.9 | 43.9% | 68.3% | 68.9% | 43.9% | 
Clc1ccc(-n2ncc3c(NCCCN4CCOCC4)ncnc32)cc1 | 87.6% | 91.8 | 89.8 | 87.7% | 102% | 71.3% | 94.7% | 107% | 87.4% | 104 | 94.2% | 95.7% | 83.2% | 90.3% | 99.1 | 99.4% | 97% |  | 97.2% | 
COC(=O)c1ccc(=O)c2nc3/c(=C/O)c(O)cc(=O)c3[nH]c12 | 15.1% | 34.9 | 29.1 | -9.51% (active) | 19.9% | -1.12% (active) | 6.78% (active) | 11.8% | 51% | 29.5 | 7.14% (active) | 1.52% (active) | 45.3% |  | 14.5 | 6.32% (active) | 12.6% | 5.98% (active) |  | 
O=C1/C(=C/c2ccccn2)CCc2ccccc21 | 105% | 98.2 | 113 | 113% | 102% | 91.5% | 89.9% | 101% |  | 103 | 7.2% (active) | 103% | 106% | 107% | 102 | 96.8% | 95.4% | 105% | 108% | 
CCOC(=O)C1=NN(c2ccccc2)C(=O)/C1=C\N1C(=O)/C(=C/c2cccc(O)c2)SC1=S | 87.8% | 103 | 98.9 | 84% | 103% | 73.6% | 82.3% | 98.8% | 114% | 96.8 | 100% |  | 87.6% | 101% | 91.7 | 104% | 107% | 98.3% | 89.6% | 
NCC(=O)NC(CC(=O)O)C(=O)O (configuration not stated) (H-Gly-[ξD]-OH) | 108% | 100 | 104 | 101% | 110% | 100% | 87.1% | 100% | 119% | 105 | 106% | 98.1% |  | 109% | 107 | 101% | 99.3% | 96.5% | 104% | 
CCOC(=O)/C(=C\c1ccc2ccccc2c1)P(=O)(OCC)OCC | 41.1% | 55.7 | 70 | 40.6% | 20% | 40.7% | -31.7% (active) | 11.6% |  |  | 11.8% | 72.1% | 16.3% | -23.4% (active) | 42.6 | 60.1% | 28.9% | 63.8% | 31.7% | 
CCC(=O)c1cc([N+](=O)[O-])c(Br)s1 | 93.4% | 99.1 | 101 | 101% | 108% | 89.1% |  | 109% | 11.5% | 105 | 44.5% | 90.5% | 103% | 91% | 96.6 | 103% | 88.5% | 96.5% | 71.6% | 105
CN(C)CC(C)(CN(C)C)C(=O)/C=C/c1c(Cl)cccc1Cl | 45.9% | 11.1 | 70.6 | 94.6% | 57.9% | 40.1% | -80.9% (active) | -44% (active) | 101% | 36.4 | -8.43% (active) | -67.2% (active) |  | -80.8% (active) |  | 78.2% | -2.86% (active) | 52.5% |  | 
COc1cc([C@@H]2c3cc4c(cc3[C@H](OC3OC5COC(c6ccccc6)OC5C(O)C3O)[C@H]3COC(=O)[C@H]23)OCO4)cc(OC)c1OC (some centres not stated) | 22.4% | 75.9 | 44.2 | 29.6% | 20.8% | 37.7% | 17.5% | 64% |  | 57 | 15.9% |  | 66.3% | 65.7% | 29.3 | 35.8% | 19.4% | 57.5% | 33.2% | 
O=C1c2ccccc2C(=O)c2c(O)c(Cl)cc(O)c21 | 96.6% | 104 | 111 | 96.2% | 100% | 87.7% | 85.4% | 99.2% |  | 69.7 | 57% | 71.5% | 95.6% | 103% | 94.4 | 113% | 99.1% | 58.4% |  | 
CCCCCCCCCCCCCCCCSC(=NCC)NCC | 39.4% | 85.7 | 17.4 | 25.9% | -83.9% (active) | -21.3% (active) | 23.5% | 11.1% | -98.7% (active) | 36 | -59.8% (active) |  | -18.4% (active) | 6.55% (active) | 39.5 |  | 32.8% | -12.4% (active) | -49.8% (active) | 
C[n+]1ccccc1C[n+]1ccccc1 | 106% | 108 | 128 | 100% | 115% | 101% | 111% | 108% |  | 114 | 87.8% | 118% | 122% | 115% | 96.8 | 114% | 106% | 112% |  | 
CC1(C)N=c2cc3c(cc2N1c1ccc(Cl)cc1)=Nc1ccccc1N3c1ccc(Cl)cc1 | 9.73% (active) | 53 | 75.2 | -19.2% (active) | 46.5% | -26.6% (active) | -22.1% (active) | 11.8% | 39.1% |  | -18.7% (active) | 79.4% | 83.3% |  | 49.6 | 31.7% | 79.7% | 40.5% | 19.3% | 
CC(C)=C1C=C2CC[C@@H]3[C@](C)(CCC[C@@]3(C)C(=O)O)[C@H]2CC1 | 101% | 103 | 94.8 | 93.6% | 106% | 97.2% | 96.2% | 95.9% | 107% | 105 | 84.3% | 91.3% | 99.6% | 112% | 97 | 95.8% | 97.5% |  | 100% | 
CCOC(=O)NC(/C=C/c1ccccc1)NC(=O)OCC | 102% | 102 | 104 | 100% | 108% | 108% | 100% | 103% | 112% | 109 | 107% | 109% |  | 121% | 101 | 104% | 98.9% | 98.3% | 103% | 
Cc1cc(C(=O)c2ccc(Cl)cc2)ccc1O | 102% | 90.1 | 103 | 85.7% | 106% | 104% | 72.5% | 79.7% | 122% | 98.2 | 112% | 112% | 94.3% | 75.7% | 92.5 | 90.3% | 93% | 115% | 89.2% | 
CCCCCCCCCCCCSC(=N)N | 87.4% | 107 | 68.7 | 58.3% | -28% (active) | -22.4% (active) | 88.5% | -37.7% (active) | -95.1% (active) | 42.8 | -40.8% (active) |  | -30.1% (active) | 21.5% | 67.8 |  | 74.9% | 14% | -5.2% (active) | 
